# Results filed as inconclusive are left out. Where a call stands in place of a potency, no number is given. Calls of active or inactive are those of the source. Unless noted, the call rests on the fitted dose curve; in most records, active means well fitted curve in the direction sought with a large enough effect; inconclusive means small, poorly fitted or top-dose-only effect, or another doubt; inactive means no such curve, though single readings can be large; an effect the other way counts as inactive or inconclusive.
# Tests used:
# [1] = target: Methanococcus maripaludis chaperonin (MmCpn) (UniProt Q6LX38); experiment: High-Throughput Screening for Modulators of Cytosolic Chaperonin Activity: MmCpn Primary Screen (AID 488978);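 further: 50 nM MmCpn enzyme hydrolysing 30 µM ATP at 37 °C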
# Outline: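 MmCpn (50 nM final) was preincubated with compound 5 min at RT, then 30 uM ATP (final) was added and the reaction ran 10 min at 37C. ADP produced was detected by Transcreener HTRF (ex 320 nm; em 590/665 nm).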
# [2] = target: Transient receptor potential cation channel subfamily V member 1 (Homo sapiens) (UniProt Q8NER1); experiment: HTS Assay for Compounds that Act as Enhancers of the Vanilloid Receptor 1 (AID 488979)
# Outline: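 TRPV1 cells loaded with Fluo-8 calcium dye; compound added and Ca2+ signal (ex 480/em 520 nm) followed 3 min, then capsaicin at EC20 added and read 2 more min to detect enhancement.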
# [3] = target: Thyrotropin receptor (Homo sapiens) (UniProt P16473); experiment: qHTS Assay for Antagonists of the Thyroid Stimulating Hormone Receptor (AID 488980); further: series mostly up to about 58 µM
# Outline: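 HEK293 cells transfected with human TSHR, suspended in HEPES-buffered HBSS with 70 uM RO 20-1724, were treated with compounds plus TSH at EC80 (4 nM final). cAMP was measured by competitive HTRF (cryptate anti-cAMP antibody, cAMP-d2 acceptor).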
# [4] = target: D(1A) dopamine receptor (Homo sapiens) (UniProt P21728); experiment: HTS Assay for Allosteric Agonists of the Human D1 Dopamine Receptor: Primary Screen for Agonists (AID 488981)
# Outline: (§1)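 Tetracycline-induced HEK293 Trex D1 cells with forced coupling to calcium, loaded with no-wash calcium dye; kinetic fluorescence read 180 s after compound addition for agonism, then a further 180 s after an EC20 dopamine challenge for potentiation.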
# [5] = target: D(1A) dopamine receptor (Homo sapiens) (UniProt P21728); experiment: HTS Assay for Allosteric Agonists of the Human D1 Dopamine Receptor: Primary Screen for Potentiators (AID 488982)
# Outline: as §1
# [6] = qHTS for Inhibitors of Cell Surface uPA Generation: Validation Assay (AID 493164)
# Outline: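 RAW 264.7 cells (4000/well) were plated overnight, then exposed for 18 h at 37 C, 5% CO2 to compounds in a 7-point 1:5 titration (2.45 nM–38.3 uM final). Intracellular ATP was read by ATP-Lite luminescence.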
# [7] = target: Galactokinase (Homo sapiens) (UniProt P51570); experiment: qHTS Validation Assay for Inhibitors of Human Galactokinase (GALK) (AID 493189)
# Outline: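 GALK (5 nM) with 35 uM ATP and 100 uM galactose in HEPES pH8.0, MgCl2, NaCl, DTT, BSA; 1 h at room temperature. Residual ATP read by Kinase-Glo Plus luminescence after 10 min.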
# [8] = Validation screen for small molecules that induce DNA re-replication in SW480 colon adenocarcinoma cells (AID 504364)
# Outline: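 SW480 cells (250/well) exposed 48 h at 37 C, 5% CO2, then Hoechst-stained 40 min. Nuclear DNA content imaged by fluorescence scanning (405 nm excitation, 500-530 nm emission); re-replication scored as increased nuclei with elevated intensity.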
# [9] = target: Peptidyl-prolyl cis-trans isomerase NIMA-interacting 1 (Homo sapiens) (UniProt Q13526); experiment: qHTS Validation Assay to Find Inhibitors of Pin1 (AID 504536; active means well fitted inhibition curve with a large enough effect in the polarisation, with a control signal flat, not every such curve was filed as active; the % refers to the polarisation)
# Outline: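 Fluorescence polarization competition: compounds (titration) displace HiFluor-488-labeled Pin1-1b peptide from Pin1 (0.3 uM final) in pH 7.5 HEPES buffer with DTT, 10 min at room temperature; %Activity normalized to no-enzyme wells, curves fitted.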
# [10] = target: Phosphoglycerate kinase, glycosomal (Trypanosoma brucei brucei) (UniProt P07378); experiment: qHTS Validation Assay to Find Inhibitors of Phosphoglycerate Kinase (AID 504547)
# Outline: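 PGK activity was coupled to GAPDH (100nM final), which generates the unstable substrate 1,3-bisphosphoglycerate in-well. Reactions ran 60 minutes at room temperature in 100mM TEA pH 7.6, 5mM MgCl2, 0.01% Tween-20, then Kinase-Glo Plus luminescence was read.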
# [11] = target: phosphoglycerate mutase (Leishmania major) (UniProt Q4Q090); experiment: qHTS Validation Assay to Find Inhibitors of Phosphoglycerate Mutase (AID 504548); further: series mostly up to about 58 µM
# Outline: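 Luminescent end-point read-out via Kinase-GloPlus after a 10-minute development. Reaction: 1.25nM Leishmania major PGAM with substrate and compound, 45 minutes at room temperature in TEA buffer (pH 7.6) with MgCl2 and Tween-20.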
# [12] = qHTS for Inhibitors of ATXN expression: Validation of Cytotoxic Assay (AID 588349); further: potency means the concentration at half of the fitted maximal effect
# Outline: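 HEK293 cells treated with titrated compound for 72 hr at 37 degrees C; viability read as intracellular ATP by CellTiter Glo luminescence.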
# [13] = target: D(1A) dopamine receptor (Homo sapiens) (UniProt P21728); experiment: HTS Assay for Allosteric Agonists of the Human D1 Dopamine Receptor: Primary Screen for Antagonists (AID 488983);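 further: calcium flux response to an EC80 dopamine challenge measured with no-wash dye; nearly all actives have a fitted effect of over 65% in size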
# Outline: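 Tetracycline-induced HEK293 T-REx D1 line, force-coupled to calcium flux, read with no-wash calcium dye. Compound added after 10 s baseline, read 180 s for agonism, then EC80 dopamine added and read a further 180 s.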
# [14] = target: ATP-dependent 6-phosphofructokinase (Trypanosoma brucei brucei) (UniProt O15648); experiment: qHTS Assay to Find Inhibitors of T. brucei phosphofructokinase: hit validation (AID 492961);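 further: luminescence reports ADP formed as PFK phosphorylates fructose-6-phosphate with ATP; series mostly up to about 51 µM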
# Outline: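 Inhibition of parasite PFK is measured as reduced ADP formation, quantified via luciferase after ATP depletion. Assay used 0.1 mM ATP, 0.5 mM F6P, 1.25 nM enzyme, 45 min incubation.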
# [15] = Validation screen for small molecules that induce genotoxicity in human embryonic kidney (HEK293T) cells expressing luciferase-tagged ELG1 (AID 493106)
# Outline: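 HEK293T cells expressing luciferase-tagged ELG1, 2,000 cells/well, exposed to compound 16 hr at 37 °C, 5% CO2. Luciferase read after ONE-Glo, 30 min at room temperature; increased signal indicates genetic stress.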
# [16] = target: ATPase family AAA domain-containing protein 5 (Homo sapiens) (UniProt Q96QE3); experiment: Validation screen for small molecules that inhibit ELG1-dependent DNA repair in human embryonic kidney (HEK293T) cells expressing luciferase-tagged ELG1 (AID 493107); further: nearly all actives have a fitted effect of over 70% in size; further: potency means the concentration at half of the fitted maximal effect
# Outline: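 HEK293T cells expressing luciferase-tagged ELG1, 2,000 per well, treated with 5-fluorouridine plus compound for 16 h at 37 C. ONE-Glo luminescence after 30 min at room temperature reports ELG1 reporter level.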
# [17] = target: Thyrotropin-releasing hormone receptor (Homo sapiens) (UniProt P34981); experiment: qHTS for Small Molecule Agonists and Allosteric Enhancers of Human TRH Receptor: Validation Screen for Agonists (AID 493127;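 active means calcium activation more than 3 SD above the typical response in the agonist read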); details: TRH receptor agonist cell assay; at 2 µM; stronger effect = higher value
# Outline: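 TRHR cells loaded with fluo-8 calcium dye; FDSS kinetic fluorescence (Ex 480/Em 530) read at 1 s/cycle after 23 nL compound addition. Agonist-mode calcium response recorded before the 10 nM TRH (EC20) addition.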
# [18] = Nrf2 qHTS screen for inhibitors: Validation (AID 493153; active means well fitted inhibition curve with a large enough effect in the main read-out, with a control signal flat, not every such curve was filed as active); details: Potency: luciferase luminescence; viability change: measured here: cytotoxicity max response
# Outline: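 A549 cells carrying ARE-firefly luciferase reporter, 5000 cells/well in 5% FBS OPTI-MEM, treated with compound over a concentration series for 18-24 h at 37 C. Luciferase luminescence gave Nrf2 activity; CellTiter-Fluor fluorescence gave viability.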
# [19] = target: Ubiquitin carboxyl-terminal hydrolase 1 (Homo sapiens) (UniProt O94782); experiment: Inhibitors of USP1/UAF1: Pilot qHTS (AID 504865); further: nearly all actives have a fitted effect of over 35% in size; further: potency means the concentration at half of the fitted maximal effect
# Outline: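 USP1/UAF1 complex (1nM) preincubated with compound 15 min at room temperature, then Ub-Rho substrate (150nM final) added. Fluorescence read kinetically at 480/540 nm, 6 reads every 60 seconds. Buffer: 50mM HEPES pH 7.8, 0.5mM EDTA, 0.1 mg/ml BSA, 1mM TCEP, 0.01% Tween-20.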
# [20] = target: Tyrosyl-DNA phosphodiesterase 1 (Homo sapiens) (UniProt Q9NUW8); experiment: Confirmation Assay for Inhibitors of Tyrosyl-DNA Phosphodiesterase (TDP1) (AID 489007); details: recombinant human TDP1 enzymatic activity, dose-response; further: potency means the concentration at half of the fitted maximal effect; nearly all actives have a fitted effect of over 40% in size
# Outline: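 Recombinant human Tdp1 (1 nM final), expressed in E. coli, preincubated 15 min with compound. Then 15 nM 5'-biotin/3'-phosphotyrosine-FITC DNA substrate added for 5 min at room temperature. AlphaScreen beads (10 ug/ml) added for 10 min; cleavage gives signal loss.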
# phosphoglycerate mutase (Leishmania major), sequence (Q4Q090 1-553): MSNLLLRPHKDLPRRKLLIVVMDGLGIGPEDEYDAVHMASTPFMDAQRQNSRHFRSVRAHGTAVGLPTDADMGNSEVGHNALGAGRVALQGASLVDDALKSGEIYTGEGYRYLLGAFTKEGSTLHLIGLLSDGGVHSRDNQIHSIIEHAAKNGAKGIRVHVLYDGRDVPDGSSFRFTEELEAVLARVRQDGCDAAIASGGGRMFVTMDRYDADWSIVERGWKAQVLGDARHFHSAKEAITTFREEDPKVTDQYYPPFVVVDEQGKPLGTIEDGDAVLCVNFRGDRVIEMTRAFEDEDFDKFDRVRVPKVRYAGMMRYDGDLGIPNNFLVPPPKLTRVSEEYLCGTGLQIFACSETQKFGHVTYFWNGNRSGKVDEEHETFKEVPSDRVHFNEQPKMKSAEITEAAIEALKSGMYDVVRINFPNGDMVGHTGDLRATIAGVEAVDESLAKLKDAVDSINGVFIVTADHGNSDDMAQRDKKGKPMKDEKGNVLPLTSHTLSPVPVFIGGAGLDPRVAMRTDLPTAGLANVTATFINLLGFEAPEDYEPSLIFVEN
# ATPase family AAA domain-containing protein 5 (Homo sapiens), sequence (Q96QE3 whole entry, looked up, the tested form may be a part): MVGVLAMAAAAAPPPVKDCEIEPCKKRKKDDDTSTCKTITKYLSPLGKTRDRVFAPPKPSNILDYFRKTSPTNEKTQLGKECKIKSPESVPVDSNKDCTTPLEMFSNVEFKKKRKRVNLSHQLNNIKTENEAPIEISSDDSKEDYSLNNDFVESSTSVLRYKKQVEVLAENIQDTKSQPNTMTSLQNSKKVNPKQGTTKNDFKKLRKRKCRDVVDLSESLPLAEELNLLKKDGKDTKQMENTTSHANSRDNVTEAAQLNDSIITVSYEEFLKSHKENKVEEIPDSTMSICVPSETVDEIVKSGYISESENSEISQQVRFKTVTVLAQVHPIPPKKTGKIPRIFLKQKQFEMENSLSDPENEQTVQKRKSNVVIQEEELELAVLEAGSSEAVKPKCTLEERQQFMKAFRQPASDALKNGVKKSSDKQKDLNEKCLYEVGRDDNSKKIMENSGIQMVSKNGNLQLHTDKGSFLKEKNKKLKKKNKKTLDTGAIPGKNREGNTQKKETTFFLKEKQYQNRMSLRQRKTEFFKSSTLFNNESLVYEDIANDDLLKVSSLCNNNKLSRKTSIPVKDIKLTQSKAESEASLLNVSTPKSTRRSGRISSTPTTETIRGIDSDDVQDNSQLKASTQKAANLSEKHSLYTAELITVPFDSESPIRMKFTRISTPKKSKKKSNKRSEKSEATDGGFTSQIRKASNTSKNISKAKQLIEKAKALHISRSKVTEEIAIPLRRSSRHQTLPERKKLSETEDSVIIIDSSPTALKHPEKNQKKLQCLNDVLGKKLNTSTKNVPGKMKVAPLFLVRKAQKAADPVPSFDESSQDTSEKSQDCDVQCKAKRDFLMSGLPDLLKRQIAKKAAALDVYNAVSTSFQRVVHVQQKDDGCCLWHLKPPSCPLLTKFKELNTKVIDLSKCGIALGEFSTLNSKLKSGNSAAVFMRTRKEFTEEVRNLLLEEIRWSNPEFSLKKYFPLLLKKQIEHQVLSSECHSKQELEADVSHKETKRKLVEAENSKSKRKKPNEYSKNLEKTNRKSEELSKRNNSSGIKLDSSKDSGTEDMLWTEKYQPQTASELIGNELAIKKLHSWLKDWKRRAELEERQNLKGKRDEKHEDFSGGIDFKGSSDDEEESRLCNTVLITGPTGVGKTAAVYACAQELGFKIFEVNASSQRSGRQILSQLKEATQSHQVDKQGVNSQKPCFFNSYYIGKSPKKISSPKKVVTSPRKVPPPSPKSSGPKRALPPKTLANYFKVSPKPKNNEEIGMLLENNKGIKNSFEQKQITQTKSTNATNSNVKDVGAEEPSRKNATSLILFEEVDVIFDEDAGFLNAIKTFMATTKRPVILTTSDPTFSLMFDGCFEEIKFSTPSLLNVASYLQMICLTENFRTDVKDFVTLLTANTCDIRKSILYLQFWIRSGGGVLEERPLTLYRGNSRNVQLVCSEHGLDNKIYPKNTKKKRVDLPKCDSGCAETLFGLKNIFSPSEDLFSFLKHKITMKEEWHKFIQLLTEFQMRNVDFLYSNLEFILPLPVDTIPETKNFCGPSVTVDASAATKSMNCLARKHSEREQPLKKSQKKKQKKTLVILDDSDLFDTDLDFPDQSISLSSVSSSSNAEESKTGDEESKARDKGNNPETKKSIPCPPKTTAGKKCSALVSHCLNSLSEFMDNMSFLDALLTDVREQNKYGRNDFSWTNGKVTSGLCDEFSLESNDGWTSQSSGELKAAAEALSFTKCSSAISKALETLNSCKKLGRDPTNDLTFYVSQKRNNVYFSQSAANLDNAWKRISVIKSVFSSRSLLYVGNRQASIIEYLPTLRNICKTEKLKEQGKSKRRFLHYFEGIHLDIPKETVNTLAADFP
# Methanococcus maripaludis chaperonin (MmCpn), sequence (Q6LX38 1-543): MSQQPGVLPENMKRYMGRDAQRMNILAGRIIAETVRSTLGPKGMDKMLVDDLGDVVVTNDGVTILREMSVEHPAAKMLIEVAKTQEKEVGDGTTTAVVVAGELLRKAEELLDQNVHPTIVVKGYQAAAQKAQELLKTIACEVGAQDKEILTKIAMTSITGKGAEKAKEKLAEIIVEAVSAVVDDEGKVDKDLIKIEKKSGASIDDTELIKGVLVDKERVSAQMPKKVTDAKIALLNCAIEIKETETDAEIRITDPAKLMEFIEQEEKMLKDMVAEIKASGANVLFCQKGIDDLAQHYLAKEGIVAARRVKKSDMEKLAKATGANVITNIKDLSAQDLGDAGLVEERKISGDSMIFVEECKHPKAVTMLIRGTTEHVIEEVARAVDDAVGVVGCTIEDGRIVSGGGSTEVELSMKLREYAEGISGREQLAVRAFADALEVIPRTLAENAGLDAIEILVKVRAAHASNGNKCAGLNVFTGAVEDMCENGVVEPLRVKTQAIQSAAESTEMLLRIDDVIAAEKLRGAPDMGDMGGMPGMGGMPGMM
# Phosphoglycerate kinase, glycosomal (Trypanosoma brucei brucei), sequence (P07378 whole entry, looked up): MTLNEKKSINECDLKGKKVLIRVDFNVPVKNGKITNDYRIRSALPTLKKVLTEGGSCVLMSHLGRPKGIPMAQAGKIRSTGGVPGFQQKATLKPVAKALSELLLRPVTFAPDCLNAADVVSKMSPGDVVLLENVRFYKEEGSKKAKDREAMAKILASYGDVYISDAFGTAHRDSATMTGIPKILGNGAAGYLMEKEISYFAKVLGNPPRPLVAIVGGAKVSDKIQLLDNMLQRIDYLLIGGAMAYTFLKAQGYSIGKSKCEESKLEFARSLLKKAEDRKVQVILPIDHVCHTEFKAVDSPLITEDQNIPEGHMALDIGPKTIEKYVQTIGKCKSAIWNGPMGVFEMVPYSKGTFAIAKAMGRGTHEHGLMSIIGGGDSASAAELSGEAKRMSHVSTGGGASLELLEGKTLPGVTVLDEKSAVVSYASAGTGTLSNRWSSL
# Transient receptor potential cation channel subfamily V member 1 (Homo sapiens), sequence (Q8NER1 whole entry, looked up): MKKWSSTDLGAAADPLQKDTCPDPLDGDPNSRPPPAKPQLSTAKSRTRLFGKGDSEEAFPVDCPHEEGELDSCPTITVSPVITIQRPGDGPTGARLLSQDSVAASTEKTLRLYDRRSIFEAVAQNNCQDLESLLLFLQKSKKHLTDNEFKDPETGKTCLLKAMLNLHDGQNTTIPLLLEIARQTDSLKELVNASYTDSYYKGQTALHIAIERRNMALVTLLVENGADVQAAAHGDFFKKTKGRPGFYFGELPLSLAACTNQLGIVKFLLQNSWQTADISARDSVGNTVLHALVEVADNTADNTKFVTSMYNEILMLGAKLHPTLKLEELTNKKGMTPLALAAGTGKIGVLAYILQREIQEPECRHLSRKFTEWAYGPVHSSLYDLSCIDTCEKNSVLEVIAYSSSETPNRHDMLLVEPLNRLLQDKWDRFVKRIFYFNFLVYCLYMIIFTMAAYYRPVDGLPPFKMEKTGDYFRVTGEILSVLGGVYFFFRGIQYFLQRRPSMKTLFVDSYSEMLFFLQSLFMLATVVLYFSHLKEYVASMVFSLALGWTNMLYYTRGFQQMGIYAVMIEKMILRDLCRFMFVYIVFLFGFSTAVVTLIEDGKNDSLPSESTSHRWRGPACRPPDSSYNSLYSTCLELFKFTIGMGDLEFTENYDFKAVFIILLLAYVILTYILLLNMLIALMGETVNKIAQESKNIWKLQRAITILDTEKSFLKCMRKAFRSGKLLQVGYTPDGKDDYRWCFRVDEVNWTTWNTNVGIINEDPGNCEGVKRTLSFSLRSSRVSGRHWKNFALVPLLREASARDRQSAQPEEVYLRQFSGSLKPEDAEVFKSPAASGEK
# Peptidyl-prolyl cis-trans isomerase NIMA-interacting 1 (Homo sapiens), sequence (Q13526 whole entry, looked up): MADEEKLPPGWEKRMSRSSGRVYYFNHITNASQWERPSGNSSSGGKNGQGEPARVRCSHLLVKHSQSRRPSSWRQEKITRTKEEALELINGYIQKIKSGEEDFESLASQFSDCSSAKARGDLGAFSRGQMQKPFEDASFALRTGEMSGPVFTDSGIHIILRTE
# Galactokinase (Homo sapiens), sequence (P51570 whole entry, looked up): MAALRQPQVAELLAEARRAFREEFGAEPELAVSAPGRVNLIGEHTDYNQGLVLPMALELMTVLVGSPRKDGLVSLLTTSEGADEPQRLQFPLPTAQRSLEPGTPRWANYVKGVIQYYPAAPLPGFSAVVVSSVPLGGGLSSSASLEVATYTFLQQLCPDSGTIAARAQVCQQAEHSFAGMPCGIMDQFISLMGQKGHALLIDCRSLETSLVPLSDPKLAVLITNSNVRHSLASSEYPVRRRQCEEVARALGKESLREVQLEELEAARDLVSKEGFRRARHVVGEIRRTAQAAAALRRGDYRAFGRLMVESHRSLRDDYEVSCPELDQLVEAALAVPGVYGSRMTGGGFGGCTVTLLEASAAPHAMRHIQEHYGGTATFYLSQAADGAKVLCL
smiles,measurement,setting,value
CC(=O)[C@H]1CC[C@H]2[C@@H]3CCC4=CC(=O)CC[C@]4(C)[C@H]3CC[C@]12C,outcome,[1],inactive
same,outcome,[2],inactive
same,outcome,[3],inactive
same,outcome,[4],inactive
same,outcome,[5],inactive
same,outcome,[6],inactive
same,outcome,[7],inactive
same,outcome,[8],inactive
same,outcome,[9],inactive
same,Potency,[10],inactive
same,outcome,[11],inactive
same,Potency,[12],inactive
CC(C)NCC(O)c1ccc(NS(C)(=O)=O)cc1 (stereo not drawn),outcome,[1],inactive
same,outcome,[2],inactive
same,outcome,[3],inactive
same,outcome,[4],inactive
same,outcome,[5],inactive
same,outcome,[13],inactive
same,Potency,[14],inactive
same,outcome,[15],inactive
same,Potency,[16],inactive
same,activation,[17],0.875% (inactive)
same,Potency,[18],inactive
same,viability change,[18],-6.97%
same,outcome,[6],inactive
same,outcome,[7],inactive
same,outcome,[8],inactive
same,outcome,[9],inactive
same,Potency,[10],inactive
same,outcome,[11],inactive
same,Potency,[19],inactive
same,Potency,[12],inactive
C1CCC(C(CC2CCCCN2)C2CCCCC2)CC1 (stereo not drawn),Potency,[14],inactive
CC1=C(C(=O)O)N2C(=O)[C@@H](NC(=O)C(N)c3ccccc3)[C@H]2SC1 (stereo partly drawn),outcome,[1],inactive
same,outcome,[2],inactive
same,outcome,[4],inactive
same,outcome,[5],inactive
same,outcome,[13],inactive
same,outcome,[15],inactive
same,Potency,[16],inactive
same,activation,[17],0% (inactive)
same,Potency,[18],inactive
same,viability change,[18],3.05%
same,outcome,[6],inactive
same,outcome,[7],inactive
same,outcome,[8],inactive
same,Potency,[10],inactive
same,outcome,[11],inactive
same,Potency,[19],inactive
same,Potency,[12],inactive
Cc1cccc(N(C)C(=S)Oc2ccc3ccccc3c2)c1,Potency,[14],inactive
CCn1cc(C(=O)O)c(=O)c2cc(F)c(N3CCN(C)CC3)cc21,Potency,[14],inactive
C[C@@H](NCCCc1cccc(C(F)(F)F)c1)c1cccc2ccccc12,Potency,[14],inactive
O=C(O)c1cn(C2CC2)c2cc(N3CCNCC3)c(F)cc2c1=O,Potency,[14],inactive
CC(C)(C)NC(=O)[C@H]1CC[C@H]2[C@@H]3CC[C@H]4NC(=O)C=C[C@]4(C)[C@H]3CC[C@]12C,outcome,[2],inactive
same,activation,[17],0.688% (inactive)
same,outcome,[7],inactive
same,outcome,[8],inactive
Cc1ccc(S(=O)(=O)N[C@@H](Cc2ccccc2)C(=O)CCl)cc1,outcome,[2],inactive
same,outcome,[3],inactive
same,outcome,[4],inactive
same,outcome,[5],inactive
same,outcome,[15],inactive
same,Potency,[16],14.6 µM (active)
same,activation,[17],2.5% (inactive)
same,outcome,[6],inactive
same,outcome,[7],inactive
same,outcome,[8],inactive
same,outcome,[9],inactive
same,Potency,[10],inactive
same,outcome,[11],inactive
same,Potency,[19],44.7 µM (active)
same,Potency,[12],14.1 µM (active)
Nc1nc(N)c2nc(CNc3ccc(C(=O)NC(CCC(=O)O)C(=O)O)cc3)cnc2n1 (stereo not drawn),outcome,[1],inactive
same,outcome,[2],inactive
same,outcome,[3],inactive
same,outcome,[4],inactive
same,outcome,[5],inactive
same,outcome,[13],inactive
same,Potency,[16],inactive
same,activation,[17],1% (inactive)
same,outcome,[6],inactive
same,outcome,[7],inactive
same,outcome,[8],inactive
same,outcome,[11],inactive
same,Potency,[12],inactive
O=C(O)CCn1c2c(c3ccccc31)C[C@H](NS(=O)(=O)c1ccc(F)cc1)CC2,Potency,[14],inactive
CN(CCOc1ccc(CC2SC(=O)NC2=O)cc1)c1ccccn1 (stereo not drawn),Potency,[14],inactive
CCCc1cc(C(N)=S)ccn1,Potency,[14],inactive
CCc1c2c(nc3ccc(OC(=O)N4CCC(N5CCCCC5)CC4)cc13)-c1cc3c(c(=O)n1C2)COC(=O)[C@]3(O)CC,Potency,[14],inactive
CCn1cc(C(=O)O)c(=O)c2cc(F)c(N3CCNCC3)cc21,Potency,[14],inactive
CCN1CCCC1CNC(=O)c1cc(S(N)(=O)=O)ccc1OC (stereo not drawn),outcome,[1],inactive
same,outcome,[2],inactive
same,outcome,[3],inactive
same,outcome,[4],inactive
same,outcome,[5],inactive
same,outcome,[15],inactive
same,activation,[17],0.25% (inactive)
same,Potency,[18],inactive
same,viability change,[18],7.94%
same,outcome,[6],inactive
same,outcome,[7],inactive
same,outcome,[8],inactive
same,outcome,[9],inactive
same,Potency,[10],inactive
same,outcome,[11],inactive
same,Potency,[19],inactive
same,Potency,[12],inactive
COc1ccc(C(=O)CC(=O)c2ccc(C(C)(C)C)cc2)cc1,Potency,[20],25.1 µM (active)
same,Potency,[19],inactive
O=c1oc2c(O)c(O)cc3c(=O)oc4c(O)c(O)cc1c4c23,Potency,[20],0.004 µM (active)
CCN(CC)CCn1c(=O)c(Cc2ccc(OC)cc2)nc2ccccc21,outcome,[1],inactive
same,outcome,[4],inactive
same,outcome,[5],inactive
same,outcome,[13],inactive
same,outcome,[15],inactive
same,Potency,[16],inactive
same,Potency,[18],inactive
same,viability change,[18],-5.84%
same,outcome,[6],inactive
same,outcome,[9],inactive
same,Potency,[10],inactive
same,outcome,[11],inactive
same,Potency,[19],inactive
same,Potency,[12],inactive
NC(=O)c1ccc2[nH]ccc2c1,outcome,[1],inactive
same,outcome,[4],inactive
same,outcome,[5],inactive
same,outcome,[13],inactive
same,outcome,[15],inactive
same,Potency,[18],inactive
same,viability change,[18],-7.5%
same,outcome,[6],inactive
same,outcome,[9],inactive
same,Potency,[10],inactive
same,outcome,[11],inactive
same,Potency,[19],inactive
same,Potency,[12],inactive

# From PubChem BioAssay (NCATS)
